A selection: hits, their analogues and other compounds. The true share with any hit is near 3.7%.
p53 reactivator: qHTS assay for re-activators of p53 using a Luc reporter; H1299 p53-A138V BP100-luciferase reporter, luminescence, 24 h; Potency, µM (series often up to 92.2 µM), hits mostly activators; actives 0.063% (n = 320,000); AID 504706, 2011; further: nearly all actives have a fitted effect of over 45% in size
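H1299 (p53-null), stable ts p53-A138V + BP100-Luc; 1000 cells/well, Opti-MEM/10% FBS; cpd 4 pt, 1:5; 24 h, 37 deg C, 5% CO2; detection reagent 10 min RT; luminescence.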
A549 tox: Nrf2 qHTS screen for inhibitors: counterscreen for cytotoxicity. A549 ARE-Fluc cells, CellTiter-Fluor viability, 18-24 h. Potency, µM (doses to about 46 µM), actives largely listed as inhibitors. actives 0.16% (n = 390,000). AID 504648, 2011
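A549 ARE_Fluc cells in 5% FBS OPTI-MEM were exposed to compounds in concentration-response for 18-24 h at 37 deg C. Viability was read by CellTiter-Fluor fluorescence (Ex 405/Em 525) after 30 min, before the luciferase read.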
Nrf2 ARE act: qHTS of Nrf2 Activators. AREc32 ARE-luciferase reporter (MCF7-derived line), luminescence, 24 h. Potency, µM (titrated, usually from 46.1 µM), hits mostly activators. AID 624171, 2012. actives 0.31% (n = 410,000); further: nearly all actives have a fitted effect of over 65% in size
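Cells of the AREc32 ARE-luciferase line are plated in OPTI-MEM containing 5% FBS and left overnight at 37 deg C. Compounds are pinned in, incubation continues 24 hr, and firefly luciferase signal is then measured.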
Nrf2 inh: Nrf2 qHTS screen for inhibitors | actives 2.1% (n = 360,000) | Potency, µM (top dose mostly 46 µM), most hits filed as inhibitors | AID 504444, 2011 | A549 ARE-Fluc reporter, luciferase luminescence, 18-24 h; further: nearly all actives have a fitted effect of over 60% in size
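Cells were seeded and rested 2 h, then exposed to compounds for 18-24 h. CellTiter-Fluor was read first as a viability measure. BugLite was added 15 min before the final luminescent read of ARE-luciferase activity in A549 cells.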
miR-21 reporter: qHTS Assay for Modulators of miRNAs and/orActivators of miR-21; HeLa miR-21 FLuc reporter, luciferase, 48 h; Potency, µM (highest dose often 38.3 µM), usual class: activators; 340,000 tested, under 10 active; AID 2288, 2010;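 further: miR-21 action dims this reporter so a rising signal means less miR-21 action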
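Compounds were titrated across several concentrations (up to approximately 40 uM) and incubated 48 hours with HeLa miR-21-FLuc reporter cells (miR-21 target sequence downstream of FLuc, endogenous miR-21). Readout was firefly luciferase luminescence after lytic detection reagent.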
ClpP mod: qHTS Assay for Activators of ClpP. ATP-dependent Clp protease proteolytic subunit (Bacillus subtilis (strain 168)), P80244. purified B. subtilis ClpP, FRET peptide cleavage, 20 min. Potency, µM (titrated, usually from 57.5 µM). actives 1.9% (n = 340,000); active means well fitted falling curve with a large enough effect; inconclusive means small, poorly fitted or top-dose-only effect; inactive means no such curve, though single readings can be large or run the other way; further: the source files actives as falling curves though it sought activators and does not explain the sign; nearly all actives have a fitted effect of over 65% in size
Target sequence (P80244 whole entry, looked up): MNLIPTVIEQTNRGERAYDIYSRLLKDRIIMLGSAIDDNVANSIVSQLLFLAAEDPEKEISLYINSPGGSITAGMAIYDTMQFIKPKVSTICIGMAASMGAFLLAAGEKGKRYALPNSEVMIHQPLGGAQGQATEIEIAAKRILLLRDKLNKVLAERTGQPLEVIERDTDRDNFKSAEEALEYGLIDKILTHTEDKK
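ClpP 10 microg/mL final, pH 8 Tris/KCl buffer with BSA, glycerol, Tween-20; compound pinned in; FRET-FV substrate; RT 20 min; Ex320/Em430; ΔFRET vs ADEP 5.8 microM, DMSO, no enzyme.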
Of the large screens only hits and unclear results are named; the others gave an inactive call. Unless noted, the call rests on the fitted dose curve; in most records, active means well fitted curve in the direction sought with a large enough effect; inconclusive means small, poorly fitted or top-dose-only effect, or another doubt; inactive means no such curve, though single readings can be large; an effect the other way counts as inactive or inconclusive.

COCCCN(Cc1ccco1)C(=O)c1cc2c(s1)-c1ccccc1OC2	Nrf2 inh 9.2µM (no result: p53 reactivator)
Oc1ccc(/C=N/Nc2ccc(C(F)(F)F)cn2)c(O)c1	p53 reactivator 11.2µM (no result: A549 tox, Nrf2 ARE act, Nrf2 inh, ClpP mod)
COc1ccccc1NC(=O)Cn1c(=O)n(-c2cccc(C)c2)c(=O)c2c1c1cc(C)ccc1n2C	none (no result: p53 reactivator, Nrf2 inh)
COc1cccc(NC(=O)Cn2c(=O)c3cccn3c3ccc(F)cc32)c1	ClpP mod inconclusive (no result: p53 reactivator)
CCn1cc(C(=O)NCc2ccc3c(c2)OCO3)c(=O)c2cc(F)c(N3CCN(C(=O)c4ccco4)CC3)cc21	A549 tox inconclusive, Nrf2 inh 16.4µM, ClpP mod 25.1µM
O=C(NCCc1ccc(Cl)cc1)c1cc2c(s1)-c1ccccc1OC2	Nrf2 inh inconclusive (no result: p53 reactivator)
CCCN(CCC)Cc1c(C(=O)N/N=C/c2ccoc2)nnn1-c1nonc1N	none (no result: ClpP mod)
Cc1cccc(N(CC(O)Cn2c3ccccc3c3ccccc32)S(=O)(=O)c2ccc(F)cc2)c1 (stereo not given)	Nrf2 inh inconclusive, miR-21 reporter inconclusive, ClpP mod 32µM (no result: p53 reactivator)
CCCc1c(C(=O)N/N=C/c2cccs2)nnn1-c1nonc1N	Nrf2 ARE act 8.91µM
CCOC(=O)c1cc2c(=O)n3ccccc3nc2n(CC(C)C)c1=NC(=O)COc1ccc(Cl)cc1	none (no result: p53 reactivator)
O=C(N/N=C/C(Cl)=C/c1ccccc1)c1ccncc1	Nrf2 ARE act 22.4µM (no result: ClpP mod)
O=C(N/N=C/c1ccc(F)c(F)c1)c1cc2c(s1)-c1ccccc1CC2	ClpP mod 32µM (no result: Nrf2 inh)
CC(=O)c1cccc(NC(=O)c2ccc(NC(=O)CC3SC(N4CCCCC4)=NC3=O)cc2)c1 (stereo not given)	ClpP mod 22µM
O=C(Cc1cccs1)N1CCN(c2nc(-c3ccc(Cl)cc3)cs2)CC1	Nrf2 inh 18µM
CCOCCCNC(=O)c1ccc(-n2c(-c3ccccc3)cc3c2CCCC3)cc1	Nrf2 ARE act 11µM, Nrf2 inh inconclusive, miR-21 reporter inconclusive (no result: p53 reactivator)
Cn1c(-n2cccc2)c(-c2c(-c3ccc(F)cc3)[nH]c3c2c(=O)[nH]c(=O)n3C)c(=O)[nH]c1=O	none (no result: p53 reactivator)
O=C(CNC(=S)NC(=O)c1ccc(Cl)cc1)c1ccccc1	ClpP mod 28.2µM
O=c1c2c(nc3c(-c4ccccc4)c[nH]n13)CCCC2	Nrf2 inh inconclusive, ClpP mod inconclusive
Cc1ccc(CNC(=O)Cn2c(-c3cccs3)cc3cc(Cl)ccc32)cc1	ClpP mod inconclusive (no result: p53 reactivator)
COc1ccc(NC(=O)CC2SC(N3CCOCC3)=NC2=O)cc1OC (stereo not given)	Nrf2 inh 15µM (no result: miR-21 reporter)
CCCS(=O)(=O)NC(=O)C1(C)CCN(C(=O)CSc2ccccc2)C1 (stereo not given)	none (no result: p53 reactivator, A549 tox, Nrf2 inh, miR-21 reporter)
COc1ccc(-c2ccc3oc(-c4ccc(OC)cc4)c(C#CCO)c3c2)cc1	Nrf2 inh 8.2µM (no result: p53 reactivator, miR-21 reporter)
CCOC(=O)N1CCN(CC(=O)Nc2c(C(=O)OC)[nH]c3ccc(Cl)cc23)CC1	Nrf2 inh inconclusive, ClpP mod inconclusive
COCCCNC(=O)CSC1=Nc2ccccc2C2=NC(CC(=O)NCc3ccccc3)C(=O)N12 (stereo not given)	ClpP mod 28µM
Brc1ccc(NCc2cccc3ccccc23)nc1	none
O=C(NCc1ccco1)c1sc(=S)n2c1[nH]c(=O)c1ccccc12	none (no result: Nrf2 inh)
Cc1cccc(Oc2nc3ccccn3c(=O)c2/C=C(\C#N)C(=O)NC2CCS(=O)(=O)C2)c1 (stereo not given)	ClpP mod 25µM
COc1ccc(-c2nsc(NC(=O)c3oc4cc(C)c(C)cc4c3C)n2)cc1	none (no result: p53 reactivator)
COc1nc(-c2ccc(C)cc2)ccc1-c1noc(-c2ccccc2Br)n1	none (no result: p53 reactivator)
Cc1cc2c(c(=O)n1C)C(Cc1ccccc1)C(C#N)=C(N)O2 (stereo not given)	ClpP mod 28µM
CCOc1ccccc1CNC(=O)c1cccn1-c1nnc(N2CCCC2)s1	Nrf2 inh inconclusive (no result: p53 reactivator)
Cc1ccc(NC(=O)CN2CCCC2c2cccs2)cc1S(=O)(=O)N1CCCCC1 (stereo not given)	Nrf2 inh 21µM (no result: miR-21 reporter)
CC(=O)Nc1cccc2ccc(O)cc12	none (no result: p53 reactivator, miR-21 reporter, ClpP mod)
COC(=O)c1cc(CSc2nnc(-c3ccccc3)c(-c3ccccc3)n2)oc1C	Nrf2 inh 21µM
CC(=O)Nc1cc(-c2ccccc2)ccc1O	none (no result: A549 tox)
COc1ccc(/C=C2\SC(c3ccc(C)cc3)=NC2=O)cc1OC	Nrf2 inh 16.4µM
CC(=O)Nc1ccc(NC(=O)c2oc3c(c2C)-c2nn(Cc4ccccc4Cl)cc2CC3)cc1	ClpP mod 20µM (no result: p53 reactivator)
COc1ccc(/C=C(\C)C(=O)NO)cc1	none (no result: p53 reactivator, A549 tox, Nrf2 ARE act, Nrf2 inh, miR-21 reporter)
Cn1c2ccsc2c2cnn(Cc3ccccc3F)c(=O)c21	none (no result: p53 reactivator, Nrf2 ARE act, miR-21 reporter, ClpP mod)
CC1(C)CC(=O)C2=C(C1)NC(SCC(=O)Nc1ccccc1)=C(C#N)C2c1ccco1 (stereo not given)	Nrf2 inh inconclusive
Cc1cccc(Oc2ccc(NC(=O)c3ccccc3C(=O)O)cc2)c1C	none (no result: ClpP mod)
CC(C)COc1ccc(C/C(N)=N/n2cnnc2)cc1	Nrf2 inh 16.4µM (no result: ClpP mod)
CN(C)c1ccc(/C=C2\C=Cc3ccccc32)c(Cl)c1	none (no result: p53 reactivator, A549 tox, Nrf2 ARE act, Nrf2 inh, miR-21 reporter)
CNC(=S)N1CCN(c2nc(-c3ccc(Cl)cc3)cs2)CC1	Nrf2 inh 18µM (no result: p53 reactivator, ClpP mod)
